# According to PubChem BioAssay:
# Activity calls are given as the source filed them.
# Columns and labels:
# Albumin (Bos taurus) = Albumin (Bos taurus) (UniProt P02769); experiment: bovine serum albumin binders on microarray, profiling panel, artefact control for SMM control protein annotation, biochemical, small-molecule microarray, Alexa647 label, 635/667 nm fluorescence (AID 1118); details: BSA-A647 binding, fluorescence 635 nm, higher = more signal;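 also: score merges 667 nm emission intensity and signal-to-noise per printed compound spot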
# [1] = small-molecule microarray binders of probe aXIP, primary screen, biochemical, NeuroSMM set, 635/667 nm fluorescence (AID 1119); details: higher = more signal, called active from +8 up or from −8 down;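 also: probe is the protein aXip251-270 applied at 1 µg/mL to compound-printed slides; binding of probe to printed compounds measured as 667 nm fluorescence plus signal to noise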
# [2] = small-molecule binders of probe aNOTCH3, primary screen, biochemical, small-molecule microarray, 635/667 nm fluorescence (AID 1120); details: higher = more signal;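 also: probe is a biotin-tagged antibody raised against NOTCH3 rather than NOTCH3 protein; score merges spot fluorescence near 667 nm with spot signal to noise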
# [3] = small-molecule binders of probe aNOTCH2, primary screen, biochemical, small-molecule microarray, 635/667 nm fluorescence (AID 1121); details: higher = more signal;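 also: score merges feature fluorescence read at 667 nm with its signal to noise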
# [4] = molecular target: Carbonic anhydrase 2 (Homo sapiens) (UniProt P00918); experiment: CAII small-molecule binders, profiling panel, biochemical, small-molecule microarray, Alexa647-labelled CAII (AID 1122); details: CAII-A647 binding fluorescence, higher = more signal
# [5] = COS7 lysate on small-molecule microarray, probe aHis, 635 nm (AID 1123); details: COS7 cell lysate, fluorescence, higher = more signal;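 also: z-score combines 667nm fluorescence intensity with signal-to-noise per printed compound spot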
# [6] = compound binding in COS7 lysate, probe aLAP1, primary screen, cell lysate, small-molecule microarray (AID 1124); details: probe aLAP1, fluorescence, higher = more signal;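 also: lysate comes from COS7 cells expressing LAP1 and is applied at 0.3 µg/mL; score merges spot fluorescence near 667 nm with signal-to-noise over triplicate slides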
# Sam68 (KHDRBS1) = experiment: Sam68 small-molecule binders, primary screen, biochemical, small-molecule microarray, 635 nm fluorescence (AID 1125); details: small-molecule microarray binding, higher = more signal;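 also: score merges 667 nm channel intensity with signal to noise over triplicate slides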
# [7] = system: Chordin-like protein 2 (CHRDL2); experiment: CHRDL2 small-molecule binders, primary screen, biochemical, small-molecule microarray, 635 nm fluorescence (AID 1126); details: small-molecule microarray binding, fluorescence 635 nm; higher = more signal;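 also: printed compound slides probed with Chrdl2 protein at 4 µg/mL for 1 h at 4 C; score merges 667 nm emission intensity with signal to noise over three replicate slides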
# [8] = molecular target: Concanavalin-A (Canavalia ensiformis) (UniProt P02866); experiment: ConA small-molecule binders, primary screen, artefact control for SMM control protein annotation, biochemical, small-molecule microarray, Alexa647 label, 635 nm (AID 1127); details: ConA-A647 binding fluorescence, higher = more signal;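 also: z combines 667 nm emission intensity with signal-to-noise across three replicate slides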
# Chain of Concanavalin-A (Canavalia ensiformis) (P02866 whole entry, looked up): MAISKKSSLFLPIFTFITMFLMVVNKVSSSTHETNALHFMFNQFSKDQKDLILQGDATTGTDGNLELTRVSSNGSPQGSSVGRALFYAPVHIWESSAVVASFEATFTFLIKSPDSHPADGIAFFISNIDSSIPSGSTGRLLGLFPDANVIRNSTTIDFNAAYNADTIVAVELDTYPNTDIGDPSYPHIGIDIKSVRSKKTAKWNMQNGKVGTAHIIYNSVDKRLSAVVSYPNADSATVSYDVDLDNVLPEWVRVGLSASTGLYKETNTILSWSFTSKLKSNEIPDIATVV
# Chain of Albumin (Bos taurus) (P02769 whole entry, looked up): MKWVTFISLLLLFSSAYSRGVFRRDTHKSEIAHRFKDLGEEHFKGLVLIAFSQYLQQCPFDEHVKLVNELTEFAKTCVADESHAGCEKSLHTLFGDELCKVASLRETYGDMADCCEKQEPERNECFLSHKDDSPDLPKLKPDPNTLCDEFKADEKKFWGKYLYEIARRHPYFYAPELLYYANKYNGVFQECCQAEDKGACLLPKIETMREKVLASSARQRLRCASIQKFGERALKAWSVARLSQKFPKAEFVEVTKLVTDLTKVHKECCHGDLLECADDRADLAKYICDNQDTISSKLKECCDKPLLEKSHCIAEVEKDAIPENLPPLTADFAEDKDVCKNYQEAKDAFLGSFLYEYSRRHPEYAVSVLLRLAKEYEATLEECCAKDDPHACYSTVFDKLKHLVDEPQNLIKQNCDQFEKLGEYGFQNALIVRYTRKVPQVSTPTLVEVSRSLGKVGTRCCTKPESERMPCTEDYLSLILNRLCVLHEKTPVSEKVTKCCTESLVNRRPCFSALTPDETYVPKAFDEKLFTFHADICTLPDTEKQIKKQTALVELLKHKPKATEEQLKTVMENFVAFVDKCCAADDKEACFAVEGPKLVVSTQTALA
Compound,composite z-score (Albumin (Bos taurus)),composite Z-score [1],composite z-score [2],composite z-score [3],composite z-score [4],composite z-score [5],composite z-score [6],composite z-score (Sam68 (KHDRBS1)),composite z-score [7],composite z-score [8]
COC(=O)[C@@]1(Cc2ccccc2N=[N+]=[N-])N=C(c2ccc(OCCCO)cc2)O[C@H]1c1ccccc1N=[N+]=[N-],-0.908,0.332 (inactive),0.149,0.0977,0.355,1.44,0.494,0.996,0.456,0.851
COc1cc2c(cc1OC)CN(C(=O)[C@@H]1[C@H]3C(=O)O[C@H](c4ccccc4)[C@H](c4ccccc4)N3[C@H](c3ccc(OCCO)cc3)[C@@]13C(=O)Nc1ccc(C#CC4(O)CCCCCC4)cc13)CC2,0.872,0.266 (inactive),0.398,-0.166,0.543,2.03,0.514,1.32,0.978,1.13
O=C1O[C@H](c2ccccc2)[C@H](c2ccccc2)N2[C@H]1[C@@H](C(=O)Nc1nc3ccccc3s1)[C@]1(C(=O)Nc3ccc(C#CC4(O)CCCCCC4)cc31)[C@H]2c1ccccc1OCCO,0.743,-0.305 (inactive),0.0459,-0.0454,0.461,1.82,0.398,1.3,0.413,1.07
CCCC[C@@H]1C[C@H]1[C@@H](NC(=O)c1cccs1)c1ccc(C(F)(F)F)cc1,-0.999,-0.496 (inactive),0.0026,-0.0859,-0.195,-0.559,0.0126,-0.154,0.149,-0.162
C=CC[C@@]1(C(=O)N2CCOCC2)N=C(c2ccc(OCCCO)cc2)O[C@@H]1c1ccccc1CN=[N+]=[N-],0.774,0.28 (inactive),0.405,0.083,0.527,2.89,1.41,1.33,-0.186,1.16
COC(=O)[C@@]1(Cc2ccc(OC)cc2)[C@H]2c3cc(C(=O)N(C)C)n(C[C@H](O)CO)c3C[C@H]2CN1C(=O)c1ccccc1,0.956,-0.312 (inactive),0.301,0.462,0.782,2.24,0.828,0.833,-1.29,0.863
COc1ccc([Si](C)(C)[C@@H]2[C@@H](CCn3cc([C@H](O)c4ccccc4)nn3)O[C@]3(C(=O)N(Cc4ccc(N5CCC5=O)cc4)c4ccccc43)[C@H]2C)cc1,0.0006,0.811 (inactive),-0.505,-0.0849,-0.266,0.121,-0.426,-0.323,-0.0871,0.469
O=C(CS)NCCCCCCNC(=O)[C@H]1C[C@H]2C(=O)N[C@@H](Cc3ccccc3)C(=O)N2[C@H]1c1ccc(O)cc1,-0.242,0.578 (inactive),-0.423,-0.0924,0.557,2.18,0.871,1.18,0.757,1.1
Cc1ccc(S[C@]2(C(=O)NCC(F)(F)F)CC(=O)N(Cc3ccccc3)[C@@H]2c2ccc(CO)cc2I)cc1,0.132,0.184 (inactive),-0.212,-0.183,0.679,1.21,1.57,0.0687,-0.151,-0.203
C=C[C@@H](OC)[C@H](OC(=O)Nc1ccc(SC)cc1)c1ccc(O)c(F)c1,0.622,-0.584 (inactive),0.0337,-0.0891,0.699,2.18,0.683,1.07,0.0611,0.0462
CC(C)C[C@@H]1NC(=O)[C@@H]2C[C@H](C(=O)NCCCCN(C)C)[C@H](c3cccc(OCCO)c3)N2C1=O,0.434,0.157 (inactive),-0.245,-0.132,0.466,1.63,0.613,0.505,0.175,0.129
Cc1cc(C)c(C(O)C2C=CC3C(=O)NC(=O)C3N2Nc2ccc(Cl)cc2Cl)c(C)c1 (stereo not given),0.961,0.234 (inactive),0.396,-0.0125,0.575,2.94,0.772,1.1,-0.48,1.09
COc1ccc(CCNC(=O)[C@@H]2c3ccccc3C(=O)N(Cc3cc(C(F)(F)F)cc(C(F)(F)F)c3)[C@H]2c2ccc(CO)cc2)cc1,-0.329,-0.586 (inactive),-0.208,-0.149,0.681,0.84,0.566,1.14,-0.571,0.425
CC(C)(C)N1CC=CC23O[C@@H]4C=CCCOC(=O)C4[C@H]2C(=O)N(CCO)[C@@H]3C1=O (stereo not given in full),-0.0163,-0.391 (inactive),-0.13,0.226,0.282,-1.09,-0.155,-0.889,-0.267,-1.39
CN1C(=O)C2C=CC(C(O)c3ccccn3)N(N(c3ccccc3)c3ccccc3)C2C1=O (stereo not given),0.206,1.31 (inactive),-0.004,-0.0166,0.822,-0.123,1.04,-0.349,0.227,0.291
CC1=C([C@H](O)CCc2ccccc2)[C@H](CO)[C@@H]2C(=O)N(C)C(=O)[C@@H]2C1,0.361,-0.297 (inactive),0.0313,0.0592,0.125,0.58,0.244,0.535,0.557,0.476
C=C[C@@H](COC(C)=O)N(C(=O)OC(C)(C)C)S(=O)(=O)c1ccc(Br)cc1,0.321,0.388 (inactive),0.0494,-0.0401,0.646,0.155,-0.101,0.827,1.4,1.12
O=C1O[C@@H](c2ccccc2)[C@@H](c2ccccc2)N2[C@@H](c3ccc(O)cc3)[C@]3(C(=O)Nc4ccc(C#CC5(O)CCCCCC5)cc43)[C@@H](C(=O)NC[C@H](O)c3ccccc3)[C@H]12,0.0697,0.2 (inactive),-0.262,-0.0984,0.547,1.05,0.632,0.686,-0.703,0.221
CCCCC(=C=CC[C@@H](O)c1ccccc1OCCO)C[C@@H](O)COCc1ccccc1,0.338,-0.0202 (inactive),-0.281,-0.148,0.47,1.95,0.207,0.471,-0.893,-0.525
O=C1C[C@@](C(=O)NCCN2CCOCC2)(c2ccc([N+](=O)[O-])cc2)[C@@H](c2ccc(CO)cc2I)N1C1CCCCC1,0.614,0.142 (inactive),-0.095,-0.14,0.659,1.74,1.07,0.761,0.473,0.416
[N-]=[N+]=NCc1ccccc1C[C@]1(C(N)=O)N=C(c2ccc(OCCCO)cc2)O[C@H]1c1ccccc1,0.96,-0.524 (inactive),0.073,-0.1,0.82,2.67,0.525,0.976,-1.03,0.533
COC(=O)c1c(CC[C@@H](CO)NC(=O)N2CCC[C@H]2Cn2cc(Cc3ccccc3)nn2)oc(C(C)=O)c1C(=O)OC,0.0832,-0.413 (inactive),0.233,-0.133,0.643,1.33,0.381,0.694,0.668,0.488
O=C1O[C@H](c2ccccc2)[C@H](c2ccccc2)N2[C@H]1[C@@H](C(=O)N1CCN(c3ncccn3)CC1)[C@]1(C(=O)Nc3ccc(C#CC4(O)CCCCCC4)cc31)[C@H]2c1ccc(OCCO)cc1,0.0591,6.42 (inactive),1.39,0.606,0.62,3.46,1.61,1.29,1.41,1.1
C[N+](C)(C)CCCCCCNC(=O)[C@H]1C[C@H]2C(=O)N[C@@H](Cc3ccccc3)C(=O)N2[C@H]1c1ccc(O)cc1,-0.459,-0.505 (inactive),-0.0471,-0.137,0.4,1.05,0.0686,0.479,1.37,0.547
COC(=O)C(CC#Cc1ccc2c(c1)[C@]1(C(=O)N2)[C@H](c2ccccc2OCCO)N2[C@H](c3ccccc3)[C@H](c3ccccc3)OC(=O)[C@H]2[C@@H]1C(=O)NC[C@H](O)c1ccccc1)C(=O)OC,0.42,0.231 (inactive),-0.19,0.0537,0.544,1.83,0.445,0.947,0.285,1.12
COCCOC(=O)N1C(=O)[C@@]2(c3cc(C#Cc4ccc(OC)cc4)ccc31)[C@H](C(=O)Nc1nc3ccccc3s1)[C@H]1C(=O)O[C@H](c3ccccc3)[C@H](c3ccccc3)N1[C@@H]2c1ccc(O)cc1,0.374,0.364 (inactive),0.214,-0.118,-0.111,1.91,0.171,1.33,0.576,1.16
CCOC(=O)c1ccc(NC(=O)O[C@H]2[C@H](OC(=O)Nc3ccc4c(c3)OCO4)[C@@H](OC(=O)Nc3ccc4c(c3)OCO4)[C@@H](OC)O[C@@H]2CO)cc1,0.862,0.805 (inactive),0.291,-0.0226,0.516,2.56,0.535,1.31,0.0612,1.14
